PubChem BioAssay (NCATS)
Inconclusive results are not listed. Unless noted, calls follow the shape of the dose curve; as a rule, active = well fitted curve in either direction with a large enough effect (not every such curve was filed as active); inconclusive = small, poorly fitted or top-dose-only effect, or another doubt; inactive = flat fitted curve, though single readings scatter.

How the values were obtained:
[1] = AP1 Signaling Pathway (AID 357); settings: ME-180 AP-1-bla reporter, EGF-induced, beta-lactamase ratio, 5 h; at 17.2 µM (top of the series) unless noted;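 also: ME-180 reporter cells stimulated with EGF at its EC50 level; % is scaled to controls: 0 for no effect and ±100 for the full control effect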
Procedure, shortened: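 Beta-lactamase reporter under AP-1 response element, ME-180 background. Stimulus: EC50 EGF. Compound exposure 5 h, 37 °C. Detection: CCF4, 2.5 h RT, 460/530 nm. Values: AC50 from titration.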

[2] = NFAT Signaling Pathway (AID 444); settings: Jurkat NFAT-bla M1, carbachol, beta-lactamase ratio, 5 h; at 17.2 µM (top of the series) unless noted;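 also: carbachol stimulus at about its EC50 of 1 µM final; % is scaled to controls: 0 for no effect and ±100 for the full control effect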
Procedure, shortened: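 Jurkat cells with NFAT-driven β-lactamase reporter and co-expressed M1 receptor, stimulated with carbachol (final 1 uM, ~EC50), compound titration, 5 h at 37 °C. CCF4 loaded 1 h at RT; 460/530 nm ratio gave %activity and AC50.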

[3] = Stat Signaling Pathway (AID 446); settings: ME-180 (cervical carcinoma) SIE beta-lactamase reporter, IL-6 stimulated, 5 h; at 17.2 µM (top of the series) unless noted;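 also: ME-180 cervical cancer cells given 40 pM IL-6 alongside compound; SIE-controlled beta-lactamase reporter measured as 460/530 nm FRET emission ratio; % is scaled to controls: 0 for no effect and ±100 for the full control effect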
Procedure, shortened: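 Emission at 460 and 530 nm (excitation 405 nm) reports SIE-controlled beta-lactamase in ME-180 cells. Cells received compound with 40 pM IL-6 for 5 hrs at 37 C; data scaled between 300 pM IL-6 and 125 nM JAK-inhibitor controls.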

[4] = target: Glucocorticoid receptor (Homo sapiens) (UniProt P04150); test: GR-GFP Redistribution (AID 450;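 active = compounds whose dose series gives a full or clear partial fitted curve of increased nuclear translocation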; also: potency is read from the fitted curve at half-maximal effect)
Glucocorticoid receptor (Homo sapiens), sequence (P04150 whole entry, looked up): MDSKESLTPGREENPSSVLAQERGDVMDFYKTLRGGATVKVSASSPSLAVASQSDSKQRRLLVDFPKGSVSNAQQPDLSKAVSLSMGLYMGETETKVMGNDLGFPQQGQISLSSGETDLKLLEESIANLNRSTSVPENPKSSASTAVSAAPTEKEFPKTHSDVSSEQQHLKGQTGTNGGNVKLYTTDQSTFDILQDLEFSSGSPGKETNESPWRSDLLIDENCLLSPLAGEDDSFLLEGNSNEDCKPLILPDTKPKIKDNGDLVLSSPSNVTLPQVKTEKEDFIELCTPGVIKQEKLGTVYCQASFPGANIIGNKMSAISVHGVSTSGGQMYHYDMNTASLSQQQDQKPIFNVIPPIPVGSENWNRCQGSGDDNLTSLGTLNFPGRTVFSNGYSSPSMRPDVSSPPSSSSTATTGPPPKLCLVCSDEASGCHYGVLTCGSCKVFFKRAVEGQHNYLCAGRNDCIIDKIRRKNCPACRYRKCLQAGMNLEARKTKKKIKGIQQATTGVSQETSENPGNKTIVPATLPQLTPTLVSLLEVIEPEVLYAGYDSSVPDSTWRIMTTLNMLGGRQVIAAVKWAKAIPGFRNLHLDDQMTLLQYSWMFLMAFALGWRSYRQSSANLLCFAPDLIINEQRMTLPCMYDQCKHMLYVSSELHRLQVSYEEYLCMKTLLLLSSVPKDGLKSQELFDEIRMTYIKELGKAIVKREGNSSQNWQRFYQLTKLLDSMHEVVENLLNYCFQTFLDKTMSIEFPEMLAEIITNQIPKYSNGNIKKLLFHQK

CCCCC1(C(=O)OCC)CC(CN2CCOCC2)OC1=O (centres undefined)
inactive: activity change, negative = inhibition [1] 2.64% | activity change, negative = inhibition [2] -18.1% | activity, negative = inhibition [3] 3.3% | Potency [4] > 20.6 µM

C=CCNc1nc(NCc2ccccc2)c(C#N)c2c1CN(C)CC2
inactive: activity change, negative = inhibition [1] 23.1% | activity change, negative = inhibition [2] 5.41% | activity, negative = inhibition [3] 25.2% | Potency [4] > 20.6 µM

O=C1CCC(=O)N1CNc1ccccn1
inactive: activity change, negative = inhibition [1] 10.7% | activity change, negative = inhibition [2] -7.64% | activity, negative = inhibition [3] 15.6% | Potency [4] > 20.6 µM

COc1ccc(-c2oc3ncn4nc(Cc5ccccc5)nc4c3c2-c2ccc(OC)cc2)cc1
inactive: activity change, negative = inhibition [1] -0.634% | activity change, negative = inhibition [2] -13% | activity, negative = inhibition [3] -13.3% | Potency [4] > 20.6 µM

N#CC1(c2ccccc2)CCC(=NO)CC1 (centres undefined)
inactive: activity change, negative = inhibition [1] -5.72% | activity change, negative = inhibition [2] 8.2% | activity, negative = inhibition [3] 11.5% | Potency [4] > 20.6 µM

CN1CCN(Cc2c(O)c(Cl)cc3c(-c4ccccc4)cc(=O)oc23)CC1
inactive: activity change, negative = inhibition [1] -17.1% | activity change, negative = inhibition [2] -1.47% | activity, negative = inhibition [3] -7.42% | Potency [4] > 20.6 µM

CC(C)Cc1nc(N2CCOCC2)c(C#N)c2c1COC(C)(C)C2
inactive: activity change, negative = inhibition [1] 0.834% | activity change, negative = inhibition [2] -9.76% | activity, negative = inhibition [3] 4.57% | Potency [4] > 20.6 µM

CCc1nc(NCC(C)C)c(C#N)c2c1COC(C)(C)C2
inactive: activity change, negative = inhibition [1] -11.6% | activity change, negative = inhibition [2] -0.964% | activity, negative = inhibition [3] 1.74% | Potency [4] > 20.6 µM

CC(=O)Nc1n[nH]c(S(=O)(=O)Cc2ccc(Cl)cc2Cl)n1
inactive: activity change, negative = inhibition [1] -2.5% | activity change, negative = inhibition [2] 4.1% | activity, negative = inhibition [3] 3.27% | Potency [4] > 20.6 µM

CC1(C)Cc2nc(N)c(C(=O)NCCO)cc2CO1
inactive: activity change, negative = inhibition [1] 8.22% | activity change, negative = inhibition [2] 3.25% | activity, negative = inhibition [3] 9.02% | Potency [4] > 20.6 µM

COc1ccc(-c2cc(-c3ccccc3)n3ncnc3n2)cc1
inactive: activity change, negative = inhibition [1] -5.02% | activity change, negative = inhibition [2] -9.06% | activity, negative = inhibition [3] 1.12% | Potency [4] > 20.6 µM

COc1ccc(C(=O)NCCCCCC(=O)O)cc1OC
inactive: activity change, negative = inhibition [1] 5.18% | activity change, negative = inhibition [2] -3.46% | activity, negative = inhibition [3] 2.88% | Potency [4] > 20.6 µM

CC(C)C1C(C#N)=C(N)Oc2n[nH]c(C(C)(C)C)c21 (centres undefined)
inactive: activity change, negative = inhibition [1] -20.9% | activity change, negative = inhibition [2] -6.87% | activity, negative = inhibition [3] -18.4% | Potency [4] > 20.6 µM

COc1ccccc1N1CCN(C(=O)c2c(C)cc(=O)oc2C)CC1
inactive: activity change, negative = inhibition [1] 10.3% | activity change, negative = inhibition [2] -1.71% | activity, negative = inhibition [3] 6.24% | Potency [4] > 20.6 µM

Cc1cccc(-c2nnc3n2N=C(c2ccccc2)CS3)c1
inactive: activity change, negative = inhibition [1] -18.5% | activity change, negative = inhibition [2] -10.4% | activity, negative = inhibition [3] -6.13% | Potency [4] > 20.6 µM

CN=c1sc2ccccc2n1CC(O)COCc1ccco1 (centres undefined)
inactive: activity change, negative = inhibition [1] -8.62% | activity change, negative = inhibition [2] 1.06% | activity, negative = inhibition [3] -2.56% | Potency [4] > 20.6 µM

C1CNCCNCCCNCCNC1
inactive: activity change, negative = inhibition [1] 1.85% | activity change, negative = inhibition [2] 2.39% | activity, negative = inhibition [3] -11.5% | Potency [4] > 20.6 µM

Cc1ccc(N(CC(O)CN(C)C)S(=O)(=O)c2ccccc2)cc1 (centres undefined)
inactive: activity change, negative = inhibition [1] -7.29% | activity change, negative = inhibition [2] -10.3% | activity, negative = inhibition [3] 1.04% | Potency [4] > 20.6 µM

O=C(NCCCn1ccnc1)c1cccnc1
inactive: activity change, negative = inhibition [1] 14.4% | activity change, negative = inhibition [2] -7.91% | activity, negative = inhibition [3] 6.38% | Potency [4] > 20.6 µM

Clc1ccc(-c2cn3c(n2)CCC3)cc1
inactive: activity change, negative = inhibition [1] 4.83% | activity change, negative = inhibition [2] -26.9% | activity, negative = inhibition [3] 7.31% | Potency [4] > 20.6 µM

CC1(C)Cc2c(c(N3CCOCC3)nc3sc4c(=O)[nH]cnc4c23)CS1
inactive: activity change, negative = inhibition [1] 4.29% | activity change, negative = inhibition [2] 5.56% | activity, negative = inhibition [3] -18.3% | Potency [4] > 20.6 µM

CCCc1cc(=O)oc2c(CN3CCCC3)c(O)ccc12
inactive: activity change, negative = inhibition [1] -13.6% | activity change, negative = inhibition [2] 8.87% | activity, negative = inhibition [3] 2.68% | Potency [4] > 20.6 µM

O=C1NCC(COCC2CC=CCC2)O1 (centres undefined)
inactive: activity change, negative = inhibition [1] 9.6% | activity change, negative = inhibition [2] 15% | activity, negative = inhibition [3] 2.08% | Potency [4] > 20.6 µM

O=C1OC(N2CCN(C/C=C/c3ccccc3)CC2)c2ccccc21 (centres undefined)
inactive: activity change, negative = inhibition [1] 7.53% | activity change, negative = inhibition [2] 10.2% | activity, negative = inhibition [3] 0.214% | Potency [4] > 20.6 µM

CCOC(=O)CCc1c(C)c(C#N)c2nc3ccccc3n2c1-n1ccnc1C
inactive: activity change, negative = inhibition [1] -3.36% | activity change, negative = inhibition [2] -1.61% | activity, negative = inhibition [3] -4.34% | Potency [4] > 20.6 µM

CCCOC(=O)CSC1=C(C#N)C(c2ccccc2OC)C(C#N)C(=O)N1 (centres undefined)
inactive: activity change, negative = inhibition [1] -16.4% | activity change, negative = inhibition [2] 13.9% | activity, negative = inhibition [3] -22.7% | Potency [4] > 20.6 µM
